Among the data in PubChem BioAssay (NCI) are growth values, retold here.

Compounds without any hit were thinned out: in the full panel of roughly 83,000, 20% have a hit.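 Values shown are percent growth following 48 h exposure of cells in 96-well plates to a single concentration of compound; below 10 was considered active.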 Values without a mark were called inactive. The source made the active and inactive calls.

Common to all, as to test: NCI-60 one-dose screen, 48 h (100 = growth as untreated, 0 = no growth, -100 = all killed)
What all share (details): 10 µM

Experiment [1] deals with SK-MEL-2 melanoma.
The test system of experiment [2] is EKVX NSCLC.
For experiment [3], the system named is SN12C renal.
For experiment [4], the system named is UO-31 renal.
For experiment [5], the system named is TK-10 renal.
The test system of experiment [6] is ACHN renal.
Experiment [7] deals with CAKI-1 renal.
Experiment [8] concerns A498 renal.
Experiment [9] deals with CCRF-CEM leukemia.
Experiment [10] has as its system MOLT-4 leukemia.

In the case of `NS(=O)(=O)Oc1ccc2c(ccn2C(=O)C23CC4CC(CC(C4)C2)C3)c1`, the growth is 116% in [1]; 109% in [2]; 97.8% in experiment [3]; 80.4% in [4]; 106% in [5]; 101% in experiment [6]. The growth in experiment [7] was 94.4%; in [8] it was 98.1%; in [9], 99%; in experiment [10], 101%.
On to `CCOC(=O)C1C(C(=O)OCC)C2C(=O)C3C(C(=O)OCC)C(C(=O)OCC)C3C(=O)C12` (stereo not given), for which the growth in [1] was 115%; in [2], 96.3%; in [3], 94.2%; in experiment [4], 94.8%; in experiment [5], 112%; in experiment [6], 98.8%. The growth in [7] was 101%; in experiment [8], 102%; in [9], 102%; in [10], 106%.
With `CC1(C)N=C(N)N=C(N)N1c1cccc(C#N)c1`, the growth was 79.1% in experiment [1]; 67% in experiment [2]; 94.3% in experiment [3]; 77.9% in experiment [4]; 62.4% in experiment [5]; 37.1% in experiment [6]. Besides, the growth in experiment [7] is 95.2%; in experiment [8] it was 69.8%; in experiment [9], 35.7%; in experiment [10], 31.2%.
With `COc1cc(/C=C/c2cc(/C=C/c3ccc(O)c(OC)c3)nc(N)n2)ccc1O`, the growth was -21% (active) in [1]; 22.2% in experiment [2]; 22.1% in experiment [3]; 3.16% (active) in experiment [4]; 21.4% in experiment [5]; 13.5% in experiment [6]. Further, the growth in experiment [7] was 19.2%; in experiment [8], -56.9% (active); in experiment [9] it was 1.68% (active); in [10], 4.17% (active).
Regarding `CNS(=O)(=O)Oc1ccc(-c2ccc3occc3c2)cc1`, the growth was 108% in experiment [1]; 38.6% in [2]; 97.7% in experiment [3]; 90.4% in [4]; 98.5% in experiment [5]; 99.5% in experiment [6]. Also, the growth was 93.3% in experiment [7], 102% in experiment [8], 87.7% in experiment [9] and 96.2% in experiment [10].
For the compound `O=S(=O)(Oc1ccc(-c2ccc3sccc3c2)cc1)c1ccc(F)cc1`, the growth in [1] was 114%; in experiment [2], 91.5%; in experiment [3], 96.5%; in experiment [4], 92.2%; in experiment [5], 93.7%; in [6], 107%. Also, the growth in [7] is 82.7%; in experiment [8] it was 95.3%; in experiment [9], 86.1%; in experiment [10], 89.4%.
For `O=C(COc1cccc(/C=C2\CSc3ccccc3C2=O)c1)c1ccc(Cl)cc1`, the growth in experiment [1] is -71.6% (active); in experiment [2], 68.1%; in [3] it was -6.61% (active); in experiment [4] it was -79% (active); in experiment [5], -4.52% (active); in [6], -65.6% (active). The growth in experiment [7] was -65.2% (active); in experiment [8] it was 54%; in experiment [9], -51.6% (active); in [10] it was -67.3% (active).
As to `O=C1CSC(=S)N1/N=C/c1ccc(Cl)s1`, the growth in experiment [1] is 98.6%; in experiment [2], 101%; in [3] it was 95.8%; in [4], 79.3%; in [5], 118%; in [6], 98.4%. Further, the growth in experiment [7] was 100%; in experiment [8] it was 103%; in [9], 98.6%; in [10], 102%.
Consider `COc1ccc(/C=C2/SC(=S)NC2=O)c(OC)c1OC`, for which the growth is 87.4% in [1]; 65.9% in experiment [2]; 78.7% in experiment [3]; 42.5% in experiment [4]; 81.3% in experiment [5]; 77.4% in [6]. The growth in [7] was 64.3%; in [8], 54.2%; in experiment [9], 76.8%; in [10] it was 90.1%.
For `COc1cc(/C=C/c2cc(/C=C/c3ccc(O)c(OC)c3)n(C(=O)Nc3ccc(C)cc3)n2)ccc1O`, the growth in experiment [1] was -14% (active); in [2], 20.3%; in [3], 18.3%; in [4], 0.972% (active); in experiment [5] it was 28.5%; in experiment [6] it was 16.1%. For the same compound, the growth is 8.65% (active) in [7], -12% (active) in experiment [8], 0.439% (active) in experiment [9] and 0.114% (active) in experiment [10].
As to `CCOc1ccccc1/C=N\N=C\c1ccccc1O`, the growth in experiment [1] was 100%; in [2], 91.5%; in [3], 93.5%; in experiment [4], 52%; in [5], 121%; in experiment [6] it was 100%. Moreover, the growth in experiment [7] is 92.9%; in experiment [8] it was 91.2%; in experiment [9], 71.6%; in experiment [10], 72.5%.
Regarding `Cc1ccc(C(=O)C2C(=O)C3CCC2C3)cc1` (stereo not given), the growth was 111% in experiment [1]; 98.5% in [2]; 97.3% in experiment [3]; 90.2% in experiment [4]; 111% in [5]; 100% in experiment [6]. The growth in experiment [7] was 96.1%; in [8], 109%; in experiment [9] it was 96.3%; in experiment [10], 105%.
Consider `O=C(COc1cccc(/C=C2\CSc3ccc(Cl)cc3C2=O)c1)c1ccc(Cl)cc1`, for which the growth in experiment [1] was 44.2%; in experiment [2] it was 70.3%; in [3], 79.7%; in experiment [4] it was -7.04% (active); in [5], 127%; in [6] it was 81.7%. In addition, the growth in experiment [7] was 61.2%; in experiment [8], 91.3%; in experiment [9], -26.1% (active); in experiment [10], -12.1% (active).
In the case of `NC1=CC(=O)C(=O)c2cccnc21`, the growth in experiment [1] is 77.9%; in experiment [2], 98.3%; in experiment [3], 70%; in experiment [4], 47.8%; in experiment [5], 113%; in experiment [6], 60.1%. Also, the growth in [7] was 83.1%; in [8] it was 92.6%; in experiment [9] it was 82.9%; in experiment [10], 106%.
